PG9 Ab binder: small molecules binding HIV-1 gp120 antibody PG9; TR-FRET gp120-PG9 antibody binding; inhibition, % at 6.7 µM; 0.43% of 360,000 active; in the data active = inhibition above about 8.5%
SMARCA2 act: activators of SMARCA2 function | 1% of 370,000 active | MG213 cells, MMTV-luciferase reporter, dexamethasone, overnight | activation, % at 9.1 µM; in the data active = activation above about 7.8%;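 note: 0% = vehicle wells and 100% = reference activator wells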
HSP90 inh: blocks HSP90-mediated luciferase refolding in reticulocyte lysate. Rabbit reticulocyte lysate, luciferase refolding luminescence, 3 h. inhibition, % at 5.6 µM. 0.91% of 290,000 active. AID 1789;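 active = inhibition above the screen-wide mean plus 3 SD, computed separately per campaign, cut at about 16% in these data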;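 note: 0% = DMSO wells and 100% = 60 µM geldanamycin wells; inhibitors lower the luminescence because luciferase stays unfolded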
AI-2 QS mod: modulators of Vibrio harveyi AI-2 quorum sensing system. Vibrio harveyi JMH597 AI-2 luminescence/OD600 ratio, 9 h; stronger effect = lower value; strain lacks LuxN and CqsS sensors; 0 = neutral-control median. activity change, % at 7.5 µM. 0.4% of 300,000 active. AID 2094; in the data active = activity change below about -75%, passing the limit was not always enough;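 note: luminescence divided by OD600 gain over 9 h not by final OD600 alone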
GAA850 FXN act: frataxin GAA850 promoter activation; HEK293 lucGAA850 FXN promoter luciferase reporter, 24 h; percent of 10 µM SAHA response; activation, % at 6 µM; 0.56% of 360,000 active;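 active = activation above the average of all compounds screened plus 3 SD, cutoff fixed separately per campaign, cut at about 7.5% in these data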;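 note: 0% = DMSO wells and 100% = 10 µM SAHA wells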
HSF1 inh: HSF1 inhibition | AID 2098 | NIH3T3-HGL HSE-luciferase, MG132-induced, luminescence 8 h; stronger effect = lower value | activity change, negative = inhibition, % at 7.5 µM (by protocol) | 0.77% of 300,000 active;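 active = more than half of replicate wells show activity change below -50%, luminescence cut by over half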;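 note: luciferase reports HSF-1 transcriptional activity via heat shock element; 0% = median of DMSO wells and -100% = zero luminescence signal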
PG9 bind confirm: PG9 antibody binding, confirmed | TR-FRET PG9 antibody binding, biochemical | AID 651571 | inhibition, % at 6.7 µM | shares compounds with PG9 Ab binder | 90% of 1,500 active; in the data active = inhibition above about 9%
PGV04 Ab binding: PGV04 control antibody binding, counter-screen; shares compounds with PG9 Ab binder; TR-FRET PGV04 antibody-gp120 binding, biochemical; inhibition, % at 6.7 µM; 95% of 1,500 active; AID 651604; in the data active = inhibition above about 9.5%
Numbers without * were called inactive; · = no result shown. Only some compounds are listed: those with a hit (about 3.4% of all), similar ones and a draw of the others.

SMILES	PG9 Ab binder	SMARCA2 act	HSP90 inh	AI-2 QS mod	GAA850 FXN act	HSF1 inh	PG9 bind confirm	PGV04 Ab binding
CC(C)(C)c1nc(SCC(=O)NC2CCCC2)c2ccccc2n1	9.9*	-2.6	2.1	3.5	-1.6	10.2	13.3*	17.0*
COC(=O)N/N=C\c1ccc(OC/C=C/c2ccccc2)cc1	0.0	-0.7	-4.5	36.7	2.1	-5.0	·	·
COC(=O)c1ccc(C2/C(=C(\O)c3ccc(OC)c(C)c3)C(=O)C(=O)N2c2cc(C)on2)cc1 (stereo not drawn)	8.7*	0.1	-3.2	41.9	-0.9	11.5	13.5*	19.2*
CCOc1ccc(-n2c(SCC(=O)c3ccc4ccccc4c3)nnc2-c2ccco2)cc1	·	-4.3	·	·	·	·	·	·
Cc1ccc(/C=C/C(=O)Nc2ncc(C)s2)o1	0.1	7.6	3.8	-0.3	7.2	30.7	·	·
Cc1nc(SCC(=O)NCc2ccccc2)c2c(=O)n(C)c(=O)n(C)c2n1	13.5*	-2.8	-1.2	22.3	0.9	2.3	5.4	8.1
CCCn1c(/C=C/c2cc[n+](C)cc2)nc2ccccc21	10.2*	0.5	0.1	10.4	1.1	-4.0	13.0*	15.3*
COC(=O)C1=C(C)N(Cc2cccc(C(F)(F)F)c2)C(=NCc2cc(OC)c(OC)c(OC)c2)NC1c1cccc(F)c1 (stereo not drawn)	-1.3	-0.7	·	·	·	·	·	·
CC1=CC(=C(C#N)C#N)C=C(C)N1Cc1ccc(Cl)cc1	19.1*	-2.4	1.0	8.7	1.9	7.1	23.6*	31.1*
COc1ccc(-c2cc(NC=O)c3ncc(-c4cccc(OC)c4)n3c2)cc1	0.1	5.6	·	·	-4.2	·	·	·
Cc1cc(NC(=O)CSc2cc(C)c3ccccc3n2)no1	13.2*	-3.4	·	·	-0.2	·	15.9*	42.2*
Cc1cc(C)c(NC(=O)CSc2nc3ncc(Br)cc3[nH]2)c(Cl)c1	35.0*	-1.3	-0.6	15.5	0.8	-23.4	39.1*	62.9*
O=S1(=O)c2ccc(Br)cc2OC[C@H](c2ccccc2)N1Cc1ccccc1	-1.4	-0.2	·	·	·	·	·	·
Cc1nc2ccc(C(=O)N3CCN(C(=O)OCc4ccccc4)CC3)cc2n1C1CCCC1	·	-6.5	·	·	·	·	·	·
COC(=O)c1ccc(CSc2ncnc3c2oc2ccccc23)o1	15.3*	4.3	-2.0	10.0	2.2	96.4	43.4*	80.0*
N#CC1=C(S)N(c2ccccc2)C(c2cccs2)NC1=O (stereo not drawn)	-3.0	1.4	0.9	16.0	-1.8	-9.3	·	·
O=C(Nc1ccccc1C(=O)Nc1ccccc1)c1ccccc1F	21.2*	-2.1	-1.0	-6.8	1.0	15.0	21.1*	27.7*
C=CCN1[C@@H](CC(C)C)COc2cccc(F)c2S1(=O)=O	·	-3.1	·	·	·	·	·	·
CCOC(=O)C1CCCN(S(=O)(=O)c2ccc(S(=O)(=O)N3CCCC3)cc2)C1 (stereo not drawn)	0.2	-2.2	·	4.6	-4.4	-2.7	·	·
COc1ccc(CNC(=O)C2CCN(S(=O)(=O)c3cccc(C(F)(F)F)c3)CC2)cc1	-0.5	-0.5	·	·	1.7	·	·	·
N#Cc1cc2c(nc1SCC(=O)NCc1ccc3c(c1)OCO3)CCCCC2	13.5*	2.0	1.3	16.8	0.9	-3.4	16.5*	25.9*
CNC(=S)NNC(=O)c1sc2cc(C(F)(F)F)cnc2c1-c1cccnc1	-5.0	0.2	2.6	-5.8	1.0	-3.5	·	·
O=C(Nc1nc2c(Cl)cccc2s1)c1ccc(Br)o1	34.7*	0.8	7.3	32.9	-0.1	9.6	39.3*	43.5*
CCOC(=O)c1c(N)sc2c(OCC)c(Br)ccc12	2.0	-2.6	0.2	1.2	4.5	4.3	·	·
CC(=O)c1cccc(N/C=C\c2nnnn2-c2ccc(F)cc2)c1	16.6*	0.2	-1.2	14.1	1.4	17.9	10.8*	19.8*
SMILES	PG9 Ab binder	SMARCA2 act	HSP90 inh	AI-2 QS mod	GAA850 FXN act	HSF1 inh	PG9 bind confirm	PGV04 Ab binding
COc1ccc(Cl)cc1NC(=O)c1[nH]c(C)c(C(C)=O)c1C	27.0*	-5.1	-6.9	10.6	3.7	-10.1	28.4*	31.4*
O=C(CCl)N=c1sccn1Cc1ccccc1Cl	-1.9	-12.7	0.6	18.6	-9.8	·	·	·
COc1ccc(CCNC(=O)c2[nH]c(C)c(C(C)=O)c2C)cc1OC	-0.7	4.3	2.1	43.0	-0.6	-1.1	·	·
CCN(C(=O)[C@@H](C1CC1)[C@@H](O)c1ccc(Cl)cc1)c1ccccc1	·	0.2	·	·	·	·	·	·
CCn1c(C(=O)NC2CCC(C)CC2)cc2sccc21 (stereo not drawn)	11.0*	-1.9	0.0	9.7	1.6	12.7	4.5	8.3
O=C(C(=O)N1CCN(S(=O)(=O)c2ccc(F)cc2)CC1)c1cccc(C(F)(F)F)c1	1.2	-4.8	·	·	·	·	·	·
Cn1nc(NC(=O)C(F)(F)F)c2ncc(-c3ccc(Cl)cc3)nc21	-3.4	6.4	3.2	14.2	6.8	22.1	·	·
O=C(CSc1nnc(-c2cccnc2)n1Cc1ccco1)Nc1ccc(Cl)c(Cl)c1	·	-4.9	·	·	·	·	·	·
CCc1cc2ccccc2nc1SCC(=O)Nc1cc(C)on1	21.9*	-0.3	1.5	6.5	0.1	2.3	22.1*	30.4*
CS(=O)(=O)c1ccc(Nc2nc(C(N)Cc3ccc(Cl)cc3)cs2)cc1 (stereo not drawn)	-0.8	-2.0	·	·	-3.9	·	·	·
COC(=O)CN1CCN(C(=O)c2csc(-c3ccccc3)n2)CC1	·	4.0	·	·	·	·	·	·
CCOC(=O)[C@]12CCCC=C1N(CCCOC)C(=O)[C@@H]2CC(=O)NCc1cccc2ccccc12	·	0.5	·	·	·	·	·	·
Cc1nc(SCC(=O)Nc2ccc(F)cc2)c2oc3ccccc3c2n1	45.0*	0.9	-0.3	16.9	2.1	-5.6	78.4*	84.6*
COc1ccc2c(-c3ccccc3)cc(SCC(=O)NC3CCS(=O)(=O)C3)nc2c1 (stereo not drawn)	22.2*	-2.4	-1.6	3.4	3.1	·	16.0*	19.3*
CCOc1cccc2cc(C(=O)NCc3ccc(OC)cc3)c(=N)oc12	13.4*	-1.5	1.7	23.2	-0.5	-5.1	5.5	6.3
O=C(C1=C(O)C(=O)N(Cc2ccco2)C1c1cccnc1)c1cc2ccccc2o1 (stereo not drawn)	15.3*	1.1	-5.6	14.5	-0.7	-5.5	30.8*	46.2*
C#CCn1c(=NC(=O)c2ccco2)sc2cccc(Cl)c21	16.3*	0.6	-1.6	15.1	4.9	-18.9	16.0*	45.5*

Compound activity: PubChem, several laboratories
